Only a selection was taken, and hits are over-represented in it overall.
Methyltransferases: Primary Screen for Target Class Profiling of Small Molecule Inhibitors of Methyltransferases; purified enzyme, MTase-Glo SAH luminescence; active compounds read low; calls only at 40 µM; AID 1745853, 2022; 25,000 tested, 3.9% active; call rule not given here
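Each enzyme was assayed with SAM and its substrate. SAH formation detected by MTase-Glo luminescence; single-point 40 uM screen[…].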
* = called active by the depositor; i = inactive; + = active, no number; ! = not active in a repeat. % is set by controls: 0 for no effect and ±100 for the full control effect.

SMILES	Methyltransferases
CCc1cc(Nc2nccc(-c3c(-c4ccc(OC)c(C(=O)Nc5c(F)cccc5F)c4)nc4ccccn34)n2)c(OC)cc1N1CCC(N2CCN(S(C)(=O)=O)CC2)CC1	+
CC(C)c1cc2c(N3CCN(C4=NCC(C)(C)S4)CC3)ncnc2s1	+
CCCn1c(=O)c2cc(Cl)ccc2n2c(SCC(=O)Nc3ccc(C(C)C)cc3)nnc12	i
Cc1ccc(CCNC(=O)c2ncn3c2C(=O)N(C2CC2)C(C)(C(=O)NCc2ccc(C)cc2)C3)cc1 (stereo not drawn)	i
C=CC1C(O[C@@H]2O[C@H](CO)[C@@H](O)[C@H](O)[C@H]2O)OC=C(C(=O)OC)C1Cc1nccc2c1[nH]c1ccccc12 (stereo partly drawn)	i
COc1ccc(CNC(=O)c2cnc3c(c2)N(C(=O)CCc2ccccc2)CCC3)cc1OC	i
C=C1CC[C@@H]2[C@](C)(CO)[C@H](O[C@@H]3O[C@H](CO)[C@@H](O)[C@H](O)[C@H]3O)CC[C@@]2(C)[C@@H]1C/C=C1/C(=O)OC[C@H]1O	i
O=C(NCc1cccc(Cl)c1)c1sc(=S)n2c1[nH]c(=O)c1cc3c(cc12)OCO3	+
COc1cc(O)c2c(c1Cl)CC(C)OC2=O (stereo not drawn)	i
Clc1ccc(C(Cn2ccnc2)OCc2c(Cl)cccc2Cl)c(Cl)c1 (stereo not drawn)	+
CC1=CC(=O)CC(C)(C)[C@@]1(O)CC[C@@H](C)O[C@@H]1O[C@H](CO)[C@@H](O)[C@H](O)[C@H]1O	i
NC(Cc1cccc(-c2ccccc2CP(=O)(O)O)c1)C(=O)O (stereo not drawn)	i
CCn1ncc(CN2CCC3(CCC3OC)CC2)c1C (stereo not drawn)	i
Nc1ncnc2c1c(I)cn2C1OC(CO)C(O)C1O (stereo not drawn)	+
COc1ccc(-c2cc3n(n2)CC(C)(C(=O)NCc2ccccc2OC)N(CCc2ccccc2)C3=O)cc1 (stereo not drawn)	i
Cc1cccc(CCNC(=O)CCCc2nnc3n4nc(-c5ccccc5)nc4c4ccccc4n23)c1	i
CCOC(=O)c1cccc(Nc2cc(C)nc3ccc(C)cc23)c1	+
COc1cccc(Cn2nc3n(Cc4ccc(F)cc4)c(=O)c4ccccc4n3c2=O)c1	i
C[C@@H](Oc1cc(-n2cnc3ccc(OC4CCN(C)CC4)cc32)sc1C(N)=O)c1ccccc1Cl	+
COc1ccc(CNC(=O)c2sc(=S)n3c2[nH]c(=O)c2cc4c(cc23)OCO4)cc1	i
Cc1nnc2n(-c3cccc(F)c3)c(=O)c3ccc(C(=O)NCc4ccc(Cl)cc4)cc3n12	i
COc1cc(/C=C/C(=O)OCC2OC(OC3(CO)OC(CO)C(O)C3O)C(O)C(O)C2O)ccc1O (stereo not drawn)	+
COc1cccc(NC(=O)CCc2nnc3n(Cc4ccccc4)c(=O)c4ccccc4n23)c1	i
CCCN(C)C(=O)CCc1ccnc(N2CCOCC2)c1	i
Cc1cc2c(cc3n2CC(C)(C(=O)NC2CCCCCCC2)N(CCN2CCCC2)C3=O)o1 (stereo not drawn)	i
SMILES	Methyltransferases
CC1(COCC2CC2)COc2ccc(C(=O)Nc3cccc([S+](C)(=O)[O-])c3)cc2N1 (stereo not drawn)	i
CCCn1c(=O)c2ccc(C(=O)NC3CCCCC3)cc2n2c(SCC(N)=O)nnc12	i
CCOC(=O)C1CCN(S(=O)(=O)c2ccc3c(c2)n(C)c(=O)n3C)CC1	i
CC(=O)NC(Cc1ccccc1)C(=O)NC(C(=O)O)C(C)C (stereo not drawn)	i
CC1CCC(NC(=O)C2c3cccn3CC(=O)N2CCC2=CCCCC2)CC1 (stereo not drawn)	i
CCOC(=O)Nc1ccc(NCc2ccc(F)cc2)nc1N	+
Cc1ccc(Cn2c(=O)c3ccccc3n3c(-c4ccccc4O)nnc23)cc1	i
C=C1C(O)C[C@@H]2C(C(=O)O)=CO[C@@H](O[C@@H]3O[C@H](CO)[C@@H](O)[C@H](O)[C@H]3OC(=O)c3ccc(O)cc3)[C@H]12 (stereo partly drawn)	i
NC(=O)COc1cccc(CN2CCN(c3ccc(F)cc3F)CC2)c1	i
CC1CCC(NC(=O)C2(C)Cn3c(ccc3-c3ccco3)C(=O)N2CCCc2ccccc2)CC1 (stereo not drawn)	i
Cc1ccc(CNC(=O)CCc2nnc3n(CC(C)C)c(=O)c4ccccc4n23)cc1	i
C/C=C(\C)C(=O)OC[C@H]1O[C@H](O[C@H]2O[C@H](CO)[C@@H](O)[C@H](O)[C@H]2O[C@@H]2O[C@H](CO)[C@@H](O)[C@H](O)[C@H]2O)[C@H](O[C@@H]2O[C@H](CO)[C@@H](O)[C@H](O)[C@H]2O)[C@@H](O)[C@@H]1O	i
O=C(CCC1CCCN(S(=O)(=O)c2ccccc2F)C1)NCc1cccs1 (stereo not drawn)	i
Cc1cc(C(=O)N2CCC(N3CCCC(C(=O)NCCc4ccccc4)C3)CC2)n[nH]1 (stereo not drawn)	i
COc1ccc(-c2cc3n(n2)CC(C)(C(=O)NCc2ccccc2OC)N(Cc2ccc(C)o2)C3=O)cc1 (stereo not drawn)	i
COc1cc2ncnc(Nc3cccc(O)c3)c2cc1OC	i

Screening data as filed in PubChem BioAssay.
